Experimental data: PubChem BioAssay (NCATS)
Results filed as inconclusive are left out. Unmarked numbers belong to inactive results. Active and inactive are the calls of the source. The call rests on the fitted dose curve; in most records, active means well fitted inhibition curve with a large enough effect; inconclusive means small, poorly fitted or top-dose-only effect; inactive means flat fitted curve, though single readings scatter.

Target: Ubiquitin carboxyl-terminal hydrolase 1 (Homo sapiens) (UniProt O94782)
Sequence (O94782 whole entry, looked up): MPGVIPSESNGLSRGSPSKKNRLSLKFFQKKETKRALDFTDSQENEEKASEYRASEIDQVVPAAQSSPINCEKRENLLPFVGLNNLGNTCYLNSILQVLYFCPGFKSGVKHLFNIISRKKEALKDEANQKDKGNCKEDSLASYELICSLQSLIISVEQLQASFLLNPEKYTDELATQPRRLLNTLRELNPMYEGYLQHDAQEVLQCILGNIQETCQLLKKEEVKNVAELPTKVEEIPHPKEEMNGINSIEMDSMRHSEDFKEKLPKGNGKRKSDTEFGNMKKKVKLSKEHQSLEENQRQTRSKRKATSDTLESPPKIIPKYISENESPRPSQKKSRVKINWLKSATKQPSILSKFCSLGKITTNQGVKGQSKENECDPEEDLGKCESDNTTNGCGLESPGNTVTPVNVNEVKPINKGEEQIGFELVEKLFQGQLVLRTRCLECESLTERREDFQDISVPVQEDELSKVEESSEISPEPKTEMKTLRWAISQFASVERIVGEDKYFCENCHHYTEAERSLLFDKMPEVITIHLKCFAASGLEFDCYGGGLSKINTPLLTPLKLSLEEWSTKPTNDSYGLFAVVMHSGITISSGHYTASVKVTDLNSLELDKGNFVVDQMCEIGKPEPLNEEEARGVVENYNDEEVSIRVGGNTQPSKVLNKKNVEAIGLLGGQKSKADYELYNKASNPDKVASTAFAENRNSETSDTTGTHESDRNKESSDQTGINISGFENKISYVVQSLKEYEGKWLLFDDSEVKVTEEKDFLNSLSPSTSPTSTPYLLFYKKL
Test: Inhibitors of USP1/UAF1: Pilot qHTS (AID 504865); further: nearly all actives have a fitted effect of over 35% in size;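 on activity change, negative = inhibition: rhodamine fluorescence freed from ubiquitin-rhodamine substrate followed over time; top concentration of the series differs between compounds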
Details: purified USP1/UAF1, Ub-rhodamine cleavage fluorescence; series mostly up to 114 µM; activity change, negative = inhibition: at the top concentration
Outline: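 1nM USP1/UAF1 + cpd, 15 min RT; start w/ Ub-Rho 150nM final; kinetic FL 480/540 nm, 6 reads q60 s. Buffer 50mM HEPES pH 7.8, 0.5mM EDTA, 1mM TCEP, 0.01% Tween-20, 0.1 mg/ml BSA.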
On the % scale 0 is the no-effect control and ±100 the full control effect; potency means the concentration at half of the fitted maximal effect.

Row | SMILES | activity change, negative = inhibition | Potency
1 | COc1ccc2c3c1O[C@H]1C[C@@H](O)C=C[C@@]31CCN(C)C2 | 2.31% | 
2 | COC(=O)CCC(=O)CN | -2.44% | 
3 | O=C1C(=O)c2ncccc2-c2cccnc21 |  | 50.1 µM (active)
4 | CC(NNC(=O)c1ccccc1)c1ccccc1 (configuration not stated) | -9.41% | 
5 | Cc1c(C)c2c(c(C)c1O)CC[C@@](C)(CCC[C@@H](C)CCC[C@@H](C)CCCC(C)C)O2 | -0.831% | 
6 | CCCCCCCCCCCC[n+]1ccc2ccccc2c1 |  | 89.1 µM (active)
7 | Cc1ccccc1OCC(O)CNCCOc1ccc(C(N)=O)cc1 (configuration not stated) | -11.6% | 
8 | C[C@]12CCC(=O)C=C1CC[C@@H]1[C@@H]2[C@@H](O)C[C@@]2(C)[C@H]1CC[C@]2(O)C(=O)COP(=O)(O)O | -4.28% | 
9 | Nc1c(Br)cc(Br)cc1CNC1CCC(O)CC1 (configuration not stated) |  | inactive
10 | CCN(CC)Cc1cc(Nc2ccnc3cc(Cl)ccc23)ccc1O | -12% [at 54.9 µM] | 
11 | CCCCCCCCCCCCCC[n+]1ccc(C)cc1 |  | 56.2 µM (active)
12 | CN1Cc2c(N)cccc2C(c2ccccc2)C1 (configuration not stated) |  | inactive
13 | O=S(=O)(O)O | 2.11% | 
14 | COC(F)(F)C(Cl)Cl | -0.989% | 
15 | C#CCOc1ccc2c(C)cc(=O)oc2c1 | -8.28% | 
16 | Cc1cc(/C=C/c2ccc3cc(N(C)C)ccc3[n+]2C)c(C)n1-c1ccccc1 |  | 44.7 µM (active)
17 | CO[C@H](C(=O)[C@@H](O)[C@@H](C)O)C1Cc2cc3cc(O[C@H]4C[C@@H](O[C@H]5C[C@@H](O)[C@H](O)[C@@H](C)O5)[C@@H](O)[C@@H](C)O4)c(C)c(O)c3c(O)c2C(=O)[C@H]1O[C@H]1C[C@@H](O[C@H]2C[C@@H](O[C@H]3C[C@](C)(O)[C@H](O)[C@@H](C)O3)[C@H](O)[C@@H](C)O2)[C@H](O)[C@@H](C)O1 (some centres not stated) | 2.01% | 
18 | CCCCCCC(O)C/C=C/CCCCCCCC(=O)O (configuration not stated) | -6.35% | 
19 | CC[N+](C)(C)Cc1ccccc1Br | 2.14% [at 54.9 µM] | 

Row | SMILES | activity change, negative = inhibition | Potency
20 | CC(=O)Oc1cc(C)c(OC(C)=O)c2ccccc12 | -9.04% | 
21 | NC1C2CN(c3nc4c(cc3F)c(=O)c(C(=O)O)cn4-c3ccc(F)cc3F)CC12 (configuration not stated) | -5.22% | 
22 | C=CCSSSCC=C | -3.54% | 
23 | O=C(O)c1cc(O)c2c(c1)[O][Bi][O]2 | -3.77% | 
24 | CCCCCCOc1ccc(C(=N)N(CCCC)CCCC)c2ccccc12 |  | 39.8 µM (active)
25 | CCCCC(C)(O)C/C=C/[C@H]1[C@H](O)CC(=O)[C@@H]1CCCCCCC(=O)OC (some centres not stated) | 3.34% | 
26 | CCC(=O)NCCC1CCc2ccc3c(c21)CCO3 (configuration not stated) | -3.43% | 
27 | CC(C(=O)O)c1ccc(N2Cc3ccccc3C2=O)cc1 (configuration not stated) | -11.2% | 
28 | C[C@@H]1CCC2[C@@H](C)[C@@H](O)O[C@@H]3O[C@@]4(C)CC[C@@H]1[C@@]23OO4 (some centres not stated) | -6.95% | 
29 | Nc1c(N=Nc2ccc(-c3ccc(N=Nc4cc(S(=O)(=O)O)c5ccccc5c4N)cc3)cc2)cc(S(=O)(=O)O)c2ccccc12 |  | 15.8 µM (active)
30 | O=S(=O)(O)c1cc(O)c2c(N=Nc3ccc(Nc4ccccc4)c4c(S(=O)(=O)O)cccc34)cc(S(=O)(=O)O)cc2c1 |  | 11.2 µM (active)
31 | O=C(O)CN(CCN(CC(=O)O)CC(=O)O)CC(=O)O |  | inactive
32 | O=S(=O)(O)c1ccc2c(N=Nc3ccc(S(=O)(=O)O)c4ccccc34)c(O)c(S(=O)(=O)O)cc2c1 |  | 17.8 µM (active)
33 | CC1=C(/C=C/C(C)=C/C=C/C(C)=C/C=C/C=C(C)/C=C/C=C(C)/C=C/C2=C(C)CCCC2(C)C)C(C)(C)CCC1 | -1.64% | 
34 | CC(C)(C)C(=O)OCOC(=O)[C@@H]1N2C(=O)[C@@H](N=CN3CCCCCC3)[C@H]2SC1(C)C | 5.74% [at 54.9 µM] | 
35 | CCCC(=O)Nc1ncnc2c1ncn2C1OC2COP(=O)(O)OC2C1OC(=O)CCC (configuration not stated) | -0.134% | 
36 | CC(=O)Oc1c(C)cc(OCC(O)CNC(C)C)c(C)c1C (configuration not stated) | -6.22% | 
37 | CCCCCCCCCCCCCCCC(=O)OCC(COC(=O)CCCCCCCCCCCCCCC)OC(=O)CCCCCCCCCCCCCCC | -8.34% | 
